Measured values from PubChem BioAssay (Tox21).
Records with an inconclusive call do not appear. Active and inactive are the calls of the source. Calls follow the shape of the dose curve; as a rule, active = well fitted activation curve with a large enough effect in the repeat runs; inconclusive = weak or mixed curves; inactive = flat fitted curve, though single readings scatter.

Assay: A CellTox Green Cytotoxicity Assay to monitor cytotoxicity in HEK293 cells - 32 hour (AID 1224881); also: nearly all actives have a fitted effect of over 40% in size
Details: CellTox Green fluorescence; series mostly up to 76.8 µM; cytotoxicity increase: at the top concentration
Excerpt: National Center for Advancing Translational Sciences [NCATS]
NIH Chemical Genomics Center [NCGC]
U.S. Environmental Protection Agency [EPA]
National Institutes of Environmental Health Sciences [NIEHS]
National Toxicology Program [NTP]
Cell-based models are critical for drug discovery. Determining the natural cytotoxic effects resulting from test compounds is an essential research activity. A CellTox Green Cytotoxicity Assay to monitor cytotoxicity in real time of continues cell culture during 40 hours of the compound treatment was used to screen Tox21 10K library compounds in Hek293 cells. CellTox Green Cytotoxicity Assay is a nonlytic, homogeneous, biofluorescent method to measure cytotoxicity in cell culture after experimental manipulation. The assay system uses a proprietary asymmetric cyanine dye that is excluded from viable cells but preferentially stains the dead cell's DNA. […] Viable cells produce no appreciable increases in fluorescence. Therefore, the fluorescence signal produced by the binding interaction with dead cell DNA is proportional to cytotoxicity.
The mixture of Hek293 cell suspension and reagents were dispensed at 600cells/6 ul/well in 1536-well tissue culture treated black solid bottom plates using a Multidrop dispenser. After the assay plates were incubated at a 37 C/5% CO2 incubator for 5 hours, 23 nL of compounds dissolved in DMSO, positive and negative controls was transferred to the assay plate by a pintool work station. The plates were incubated at 37 C for 40 hours. The fluorescence intensity were measured at 0h, 8h, 16h, 24h, 32h and 40h time points using ViewLux plate reader during compound treatment.
% is scaled to controls: 0 for no effect and ±100 for the full control effect.

Row | Structure (SMILES) | cytotoxicity increase
1 | CCOC(=O)c1ccc(N(C)C)cc1 | -2.98% (inactive)
2 | CC(=O)SCC(CC(=O)c1ccc(C)cc1)C(=O)O (stereo not given) | -2.28% [at 35.3 µM] (inactive)
3 | N=C(N)N | 22% [at 35.3 µM] (inactive)
4 | Cc1cc(=O)oc2cc(O[C@@H]3SC[C@@H](O)[C@H](O)[C@H]3O)ccc12 | -6.57% [at 35.3 µM] (inactive)
5 | Nc1nc(Cl)cc(Cl)n1 | 0.35% (inactive)
6 | Cc1cc(C)c(N)c(Cl)c1 | -2.44% (inactive)
7 | CC(C)=CCC/C(C)=C\C#N | -17.4% (inactive)
8 | CC(=O)SC[C@@H](C)C(=O)N1CCC[C@H]1C(=O)N[C@@H](Cc1ccccc1)C(=O)O | 0% [at 35.3 µM] (inactive)
9 | CNCCc1ccccn1 | 2.76% [at 35.3 µM] (inactive)
10 | C=CCCCCCCCCOC(C)=O | 7.86% (inactive)
11 | N#Cc1cc(NC(=O)C(=O)O)c(Cl)c(NC(=O)C(=O)O)c1 | -18.2% [at 35.3 µM] (inactive)
12 | C[n+]1ccccc1/C=N/O | -4.24% [at 35.3 µM] (inactive)
13 | COc1cc(OC)cc(OC)c1 | 2.23% [at 35.3 µM] (inactive)
14 | CCN1CCN(C(=O)N[C@@H](C(=O)N[C@@H]2C(=O)N3[C@@H]2SC(C)(C)[C@H]3C(=O)O)c2ccccc2)C(=O)C1=O | -3.08% [at 35.3 µM] (inactive)
15 | Nc1ccc(C(=O)NCC(=O)O)cc1 | -12.4% [at 35.3 µM] (inactive)
16 | CN1C(CCl)Nc2cc(Cl)c(S(N)(=O)=O)cc2S1(=O)=O (stereo not given) | -16.8% [at 35.3 µM] (inactive)
17 | CCO/C=C1\N=C(c2ccccc2)OC1=O | -9.67% (inactive)
18 | CC(=O)OC1CCC(C(C)(C)C)CC1 (stereo not given) | 3.76% (inactive)
19 | COc1cc2nc(N3CCN(C(=O)C4CCCO4)CC3)nc(N)c2cc1OC (stereo not given) | -11.7% [at 35.3 µM] (inactive)
20 | O=C1c2ccccc2C(=O)N1CO | -2.39% (inactive)

Row | Structure (SMILES) | cytotoxicity increase
21 | CC[C@@]1(c2ccccc2)NC(=O)N(C)C1=O | 0.0957% [at 35.3 µM] (inactive)
22 | CCCCCC(CC)OC(=O)CCCOc1ccc(Cl)cc1Cl (stereo not given) | -21% (inactive)
23 | COc1cc(C(=O)NC2CCCNC2)cc(OC)c1OC (stereo not given) | -1.64% [at 35.3 µM] (inactive)
24 | NNC(=O)CCCCC(=O)NN | -15.9% (inactive)
25 | COc1cnc(NS(=O)(=O)c2ccc(N)cc2)nc1 | 18.7% [at 35.3 µM] (inactive)
26 | Cc1cc(C)c(C)c(C)c1 | 0.809% (inactive)
27 | CCCC(=O)OC | -5.61% (inactive)
28 | Cc1ccc2cccnc2c1 | -2.87% (inactive)
29 | CCc1ccc(CC)cc1 | -12.4% (inactive)
30 | Cc1ccccc1OCC(=O)O | 1.68% (inactive)
31 | O=P(O)(O)C(O)(Cc1cccnc1)P(=O)(O)O | -14.8% [at 35.3 µM] (inactive)
32 | Nc1cc(S(=O)(=O)O)ccc1O | 22.2% (inactive)
33 | C/C=C(\C)C(=O)OC/C=C(\C)CCC=C(C)C | -1.97% (inactive)
34 | CC(O)C(CO)C(C)O (stereo not given) | -0.333% (inactive)
35 | CC(C)c1cc(C(C)C)cc(C(C)C)c1 | 0.0734% (inactive)
36 | C[C@]12C=CC(=O)C=C1[C@@H](F)C[C@@H]1[C@@H]2[C@@H](O)C[C@@]2(C)[C@H]1CC[C@]2(O)C(=O)CO | -19.5% [at 35.3 µM] (inactive)
37 | Cc1ccccc1C#N | -5.98% (inactive)
38 | COc1ccc(Cl)cc1C | -7.04% (inactive)
39 | CN(C)CCc1c[nH]c2ccc(CS(=O)(=O)N3CCCC3)cc12 | -11.8% [at 35.3 µM] (inactive)
40 | COC(=O)c1ccc(NC(C)=O)cc1OC | -1.77% [at 35.3 µM] (inactive)
